The values below come from PubChem BioAssay (Tox21).

Unmarked numbers belong to inactive results. Records with an inconclusive call do not appear. Active and inactive are the calls of the source. Unless noted, calls come from the whole dose curve.

Assay [1] is described as follows: Nuclear factor erythroid 2-related factor 2/antioxidant responsive element (Nrf2/ARE) small molecule agonists: qHTS cell viability counter screen in human keratinocytes (AID 1919968; active = well fitted curve in the direction sought with a large enough effect in the repeat runs; an effect the other way counts as inactive or inconclusive; note: nearly all actives have a fitted effect of over 55% in size). The method in brief: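 KeratinoSens HaCaT cells, 1,500/well, preincubated 5 h, then exposed to compounds in DMSO for 23 h at 37 C/5% CO2. Viability read as CellTiter-Fluor fluorescence after 1 h, in the same wells as the ARE-luciferase read.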
In general terms: In qHTS, concentration-response curves come from the screen itself.

Assay [2] in a line: Nuclear factor erythroid 2-related factor 2/antioxidant responsive element (Nrf2/ARE) small molecule agonists: luciferase reporter gene qHTS assay in human keratinocytes (AID 1919969). Note: nearly all actives have a fitted effect of over 35% in size. Note: potency is the fitted concentration of half-maximal effect.
The target in assay [3] is Gonadotropin-releasing hormone receptor (Homo sapiens) (UniProt P30968). The assay is described as follows: Human gonadotropin-releasing hormone receptor (GnRHR) small molecule agonists, calcium flux assay in GnRHR-HEK293 cells (AID 1920063). Note: nearly all actives have a fitted effect of over 35% in size. The procedure, abridged:
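HEK293 cells stably expressing human GnRHR were dye-loaded for 1 h at 37 C. Compound was added in agonist mode and fluorescence (Ex/Em 480/540) recorded kinetically for 3 min. Fifteen concentrations, triplicates.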
A general note: Calcium assays in cells follow changes in intracellular calcium, usually with a dye or a luminescent sensor.

For assay [4], the target named is KiSS-1 receptor (Homo sapiens) (UniProt Q969F8). The assay can be described thus: Human kisspeptin (KISS1R) small molecule agonists, calcium flux assay in KISS1R-HEK293 cells (AID 1920064; active = well fitted curve in the direction sought with a large enough effect in the repeat runs; an effect the other way counts as inactive or inconclusive). The method in brief:
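HEK293 cells stably expressing human KISS1R were loaded with calcium dye for 1 h at 37 C, then given compound; fluorescence (Ex/Em 480/540) was read kinetically for 3 min. Fifteen concentrations, triplicate.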

The nature of assay [5]: G protein-coupled receptor (GPCR) small molecule agonists, calcium flux assay: HEK293 wild type cell line counter screen (AID 1920065). The procedure, abridged:
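Wild-type HEK293 cells plated 18 h, loaded with calcium dye 1 h at 37 C, then compounds added in agonist mode (ATP as positive control). Kinetic fluorescence Ex/Em 480/540 recorded 3 min at 1 sec intervals; 15 concentrations, triplicate.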

The nature of assay [6]: p53 small molecule agonists, cell-based qHTS assay with human liver microsomes (AID 1963577).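 Note: p53 response element beta-lactamase reporter cells with liver microsomes plus NADPH.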 The procedure, abridged:
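With metabolic activation: human liver microsomes (0.5 mg/mL final) plus NADPH (0.5 mg/mL final) added alongside compounds to p53RE-bla cells; 16 h 37 C exposure; beta-lactamase read by LiveBLAzer fluorescence.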

Assay [7] can be described thus: p53 small molecule agonists, cell-based qHTS assay with rat liver microsomes (AID 1963578). The method in brief: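 Metabolic activation by rat liver microsomes and NADPH, each 0.5 mg/mL final, added right after compounds to p53RE-bla reporter cells (4,000/well, plated 5 h earlier). 16 h at 37 C, then LiveBLAzer substrate for 2 h at room temperature in the dark; fluorescence read-out.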

The nature of assay [8]: p53 small molecule agonists, cell-based qHTS assay with human liver microsomes: qHTS cell viability counter screen (AID 1963579). Note: nearly all actives have a fitted effect of over 45% in size. The method in brief: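 Metabolic activation used human liver microsomes and NADPH, both 0.5 mg/mL final, over 16 hours at 37 C on p53RE-bla cells (4,000/well). Cytotoxicity measured by CellTiter-Glo luminescence, 30 min at room temperature.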
Assay [9] in a line: p53 small molecule agonists, cell-based qHTS assay with rat liver microsomes: qHTS cell viability counter screen (AID 1963580). Note: nearly all actives have a fitted effect of over 45% in size. The procedure, abridged:
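Viability is assessed in parallel with the p53 reporter read: HCT-116 p53RE-bla cells receive compounds plus rat microsomes and NADPH (0.5 mg/mL final apiece), incubate 16 h at 37 C, and then CellTiter-Glo luminescence is recorded.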

Assay [10] is described as follows: p53 small molecule agonists, cell-based qHTS assay: qHTS cell viability counter screen (AID 1963581). Note: nearly all actives have a fitted effect of over 45% in size. The method in brief:
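p53RE-bla HCT-116 cells, compounds added 5 h after plating and incubated 16 h at 37 C. Cytotoxicity measured in the same wells as intracellular ATP by CellTiter-Glo luminescence after 30 min at room temperature.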

Assay [11] in a line: p53 small molecule agonists, cell-based qHTS assay (AID 1963582; active = well fitted activation curve with a large enough effect in the signal ratio in the repeat runs, not every such curve was filed as active; the % refers to the signal ratio). The procedure, abridged: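 p53RE-bla reporter cells, compounds added in DMSO after 5 h plating, incubated 16 h at 37 C. Beta-lactamase read via 2 h room-temperature LiveBLAzer B/G FRET substrate, fluorescence intensity.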
Assay [12] addresses 5-hydroxytryptamine receptor 2A (Homo sapiens) (UniProt P28223). The assay is described as follows: 5-hydroxytryptamine receptor 2A (HTR2A) small molecule antagonists, cell-based qHTS assay (AID 1963586). Note: nearly all actives have a fitted effect of over 45% in size. The method in brief: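 Antagonist-mode intracellular calcium assay: DOI (4 nM) added after 5 min compound pre-incubation at room temperature to dye-loaded HTR2A-CHO cells. Fluorescence followed for 3 min, sampled every second.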

Assay [13] shares this target. The assay is described as follows: 5-hydroxytryptamine receptor 2A (HTR2A) small molecule agonists, cell-based qHTS assay (AID 1963587). Note: nearly all actives have a fitted effect of over 30% in size. The procedure, abridged: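 CHO cells stably expressing human HTR2A, plated 18 h, loaded with calcium dye 1 h at 37 C. Agonist mode: compounds added and intracellular calcium fluorescence recorded kinetically for 2 min at 1 sec intervals.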

In assay [14] the target is Muscarinic acetylcholine receptor M1 (Homo sapiens) (UniProt P11229). The assay is described as follows: Cholinergic receptor muscarinic 1 (CHRM1) small molecule antagonists, cell-based qHTS assay (AID 1963588). Note: nearly all actives have a fitted effect of over 40% in size. The procedure, abridged: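 CHRM1-CHO calcium-flux assay, antagonist mode. Cells were seeded 18 h, dye-loaded 1 h at 37 C and given compound for 5 min at RT, then acetylcholine was added at 50nM. FDSS fluorescence was read 3 min; 15 concentrations, three runs.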
Sequence of Muscarinic acetylcholine receptor M1 (Homo sapiens) (P11229 whole entry, looked up): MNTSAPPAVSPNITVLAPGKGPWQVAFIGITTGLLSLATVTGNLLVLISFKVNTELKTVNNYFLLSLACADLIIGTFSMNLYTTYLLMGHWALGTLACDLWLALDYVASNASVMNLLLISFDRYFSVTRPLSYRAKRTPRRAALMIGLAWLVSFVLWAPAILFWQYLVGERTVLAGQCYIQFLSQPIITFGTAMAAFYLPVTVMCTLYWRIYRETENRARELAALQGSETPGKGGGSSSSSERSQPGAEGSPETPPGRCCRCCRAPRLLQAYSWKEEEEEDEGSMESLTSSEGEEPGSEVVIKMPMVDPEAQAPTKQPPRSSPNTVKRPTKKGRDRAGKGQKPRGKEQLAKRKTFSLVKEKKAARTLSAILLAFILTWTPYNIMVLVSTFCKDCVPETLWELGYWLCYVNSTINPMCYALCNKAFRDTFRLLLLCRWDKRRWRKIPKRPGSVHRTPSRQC

The target is the same in assay [15]. The assay can be described thus: Cholinergic receptor muscarinic 1 (CHRM1) small molecule agonists, cell-based qHTS assay (AID 1963589). Note: nearly all actives have a fitted effect of over 35% in size. The method in brief:
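CHO cells stably expressing human CHRM1 were loaded with calcium dye for 1 h at 37 C, then compound was added in agonist mode. Intracellular calcium fluorescence was followed kinetically at 1 s intervals. Fifteen concentrations were tested in three independent runs.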

A short description of assay [16]: cAMP Responsive Elements (CRE) small molecule agonists, cell-based qHTS assay (AID 1963590). The procedure, abridged: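 CRE-bla HEK 293T cells, 2,000/well in DMEM with 10% dialyzed FBS and 25 mM HEPES, pre-incubated 18 h at 37 C, then exposed to compound 3 h at 37 C. Beta-lactamase reporter read with LiveBLAzer B/G FRET substrate after 2 h at room temperature.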

Assay [17] is described as follows: cAMP Responsive Elements (CRE) small molecule antagonists, cell-based qHTS assay (AID 1963591; active = well fitted inhibition curve with a large enough effect in the signal ratio in the repeat runs, not every such curve was filed as active; the % refers to the signal ratio). The method in brief: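 CRE-bla HEK293T cells plated 18 h, then given compound plus NKH477 at 0.25 uM final for 3 h at 37C. Beta-lactamase reporter read with LiveBLAzer B/G FRET substrate after 2 h at room temperature.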
In assay [18] the target is Beta-2 adrenergic receptor (Homo sapiens) (UniProt P07550). The assay can be described thus: Adrenergic beta2 receptor (ADRB2) small molecule antagonists, cell-based qHTS assay (AID 1963592). For activity change, negative = inhibition: series mostly up to about 92 µM. Note: nearly all actives have a fitted effect of over 50% in size. Note: potency is the fitted concentration of half-maximal effect. The method in brief:
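Cells (CHO, stable ADRB2 overexpression) incubated 18-20hr at 37C; compounds added from DMSO; agonist mix (1nM isoproterenol, 100uM IBMX, 25uM Ro-20-1724) added; 0.5hr RT; d2-cAMP and anti-cAMP-cryptate added; 1hr RT; 665/615 nm read.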

Assay [19] addresses D(2) dopamine receptor (Homo sapiens) (UniProt P14416). The assay can be described thus: Dopamine D2 receptor (DRD2) small molecule agonists, cell-based qHTS assay (AID 1963594). Note: nearly all actives have a fitted effect of over 35% in size. The procedure, abridged: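 HEK293 cells stably expressing human DRD2, pre-treated with PDE inhibitor Ro20-1724 (0.1 mM final) and compound 10 min at room temperature, then stimulated with NKH477 (200nM […]) for 30 min. cAMP read by HTRF (665/620 nm).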

The target is the same in assay [20]. The assay can be described thus: Dopamine D2 receptor (DRD2) small molecule antagonists, cell-based qHTS assay (AID 1963595; active = well fitted inhibition curve with a large enough effect in the signal ratio in the repeat runs, with a control signal flat; the % refers to the signal ratio). The procedure, abridged: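 HEK293 cells stably expressing DRD2 were preincubated with 0.1 mM Ro20-1724, then with compound for 10 min at room temperature. Cells were stimulated with 200 nM NKH477 plus 12 nM quinpirole for 30 min, and cAMP was read by HTRF.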
% is set by controls: 0 for no effect and ±100 for the full control effect.

Sequence of 5-hydroxytryptamine receptor 2A (Homo sapiens) (P28223 whole entry, looked up): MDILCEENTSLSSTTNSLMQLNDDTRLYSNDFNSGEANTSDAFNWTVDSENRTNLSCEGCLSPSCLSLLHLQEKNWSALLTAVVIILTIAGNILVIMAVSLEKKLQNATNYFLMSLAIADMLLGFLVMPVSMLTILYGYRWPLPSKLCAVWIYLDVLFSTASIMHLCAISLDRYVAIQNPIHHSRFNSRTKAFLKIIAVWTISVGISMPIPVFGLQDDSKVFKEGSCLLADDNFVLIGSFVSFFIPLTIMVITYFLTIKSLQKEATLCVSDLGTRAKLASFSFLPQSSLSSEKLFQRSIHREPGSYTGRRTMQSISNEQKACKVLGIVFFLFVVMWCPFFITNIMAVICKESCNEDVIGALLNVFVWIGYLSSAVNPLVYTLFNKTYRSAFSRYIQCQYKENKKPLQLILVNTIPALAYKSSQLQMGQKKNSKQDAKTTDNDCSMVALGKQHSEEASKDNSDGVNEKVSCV
Sequence of D(2) dopamine receptor (Homo sapiens) (P14416 whole entry, looked up): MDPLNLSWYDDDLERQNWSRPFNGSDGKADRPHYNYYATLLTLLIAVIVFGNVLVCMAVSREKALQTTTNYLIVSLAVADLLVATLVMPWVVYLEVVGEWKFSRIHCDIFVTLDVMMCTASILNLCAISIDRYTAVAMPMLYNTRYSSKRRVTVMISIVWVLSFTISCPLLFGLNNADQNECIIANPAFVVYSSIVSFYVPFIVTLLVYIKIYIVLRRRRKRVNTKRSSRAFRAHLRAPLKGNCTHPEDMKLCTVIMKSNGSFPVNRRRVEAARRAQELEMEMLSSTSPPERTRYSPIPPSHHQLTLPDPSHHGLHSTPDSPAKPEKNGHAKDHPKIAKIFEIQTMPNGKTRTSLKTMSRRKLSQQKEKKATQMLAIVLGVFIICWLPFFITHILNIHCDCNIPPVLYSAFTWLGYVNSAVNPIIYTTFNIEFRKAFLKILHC
Sequence of KiSS-1 receptor (Homo sapiens) (Q969F8 whole entry, looked up): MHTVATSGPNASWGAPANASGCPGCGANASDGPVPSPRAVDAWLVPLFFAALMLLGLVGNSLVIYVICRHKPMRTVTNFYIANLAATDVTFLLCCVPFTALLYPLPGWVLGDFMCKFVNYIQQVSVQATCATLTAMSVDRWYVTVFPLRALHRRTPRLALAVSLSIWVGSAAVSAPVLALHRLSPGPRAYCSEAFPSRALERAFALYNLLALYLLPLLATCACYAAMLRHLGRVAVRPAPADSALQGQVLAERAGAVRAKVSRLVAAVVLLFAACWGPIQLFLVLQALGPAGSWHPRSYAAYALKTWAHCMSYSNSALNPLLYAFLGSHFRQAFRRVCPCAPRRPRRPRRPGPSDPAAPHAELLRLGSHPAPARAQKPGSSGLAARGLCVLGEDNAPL
Sequence of Beta-2 adrenergic receptor (Homo sapiens) (P07550 whole entry, looked up): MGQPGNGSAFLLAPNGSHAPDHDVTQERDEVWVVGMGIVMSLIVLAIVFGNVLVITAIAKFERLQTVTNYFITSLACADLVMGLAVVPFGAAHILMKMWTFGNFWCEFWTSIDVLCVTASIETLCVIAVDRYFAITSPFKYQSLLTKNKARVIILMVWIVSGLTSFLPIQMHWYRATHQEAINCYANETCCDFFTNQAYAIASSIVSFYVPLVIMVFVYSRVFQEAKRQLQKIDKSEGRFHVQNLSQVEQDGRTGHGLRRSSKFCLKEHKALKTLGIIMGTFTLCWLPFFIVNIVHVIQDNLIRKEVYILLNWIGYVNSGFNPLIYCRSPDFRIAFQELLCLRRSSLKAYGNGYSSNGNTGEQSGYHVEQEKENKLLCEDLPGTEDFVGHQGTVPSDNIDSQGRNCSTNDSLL
Sequence of Gonadotropin-releasing hormone receptor (Homo sapiens) (P30968 whole entry, looked up): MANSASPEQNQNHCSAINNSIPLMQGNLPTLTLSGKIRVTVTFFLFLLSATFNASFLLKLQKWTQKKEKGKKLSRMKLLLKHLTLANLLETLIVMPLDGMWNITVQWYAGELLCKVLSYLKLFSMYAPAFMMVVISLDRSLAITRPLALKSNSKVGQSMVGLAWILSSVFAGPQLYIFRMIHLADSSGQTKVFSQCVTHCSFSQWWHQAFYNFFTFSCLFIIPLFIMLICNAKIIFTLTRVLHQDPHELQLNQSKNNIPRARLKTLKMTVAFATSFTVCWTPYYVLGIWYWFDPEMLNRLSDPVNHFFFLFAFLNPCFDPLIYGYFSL

For `Nc1ccc(C(=O)OCC(O)CO)cc1` (stereo unspecified), the Potency result in [1], in [2], in assay [3], in assay [6], in [7] and in assay [8] was “inactive” throughout. Besides, the Potency entry in assay [9], in assay [10], in assay [11], in assay [12], in assay [13] and in assay [14] was “inactive” in each case. Moreover, the Potency result in [15], in assay [16], in [17], in assay [18], in assay [19] and in assay [20] was “inactive” in each case. The outcome in assay [4] and in assay [5] was inactive.

`CC(C)OC(=O)c1cc2c(OCC(O)CNC(C)(C)C)cccc2[nH]1` (stereo unspecified): the Potency entry in assay [1], in [2], in assay [3], in [6], in [7] and in assay [8] was “inactive” throughout. In addition, the Potency result in [9], in assay [10], in assay [11], in assay [12], in assay [13] and in assay [14] was “inactive” each time. Besides, the Potency result in assay [15], in assay [16], in [17] and in assay [20] was “inactive” throughout. Besides, the result in [4] and in assay [5] was inactive. Also, the Potency in assay [18] is 0.0033 µM (active).

For `NS(=O)(=O)c1cc2c(cc1C(F)(F)F)NCNS2(=O)=O`, the Potency entry in [1], in assay [2], in assay [3], in assay [6], in assay [7] and in assay [8] was “inactive” each time. Besides, the Potency entry in assay [9], in assay [10], in assay [11], in assay [12], in assay [13] and in [14] was “inactive” each time. For the same molecule, the Potency entry in assay [15], in assay [16], in [17], in assay [18] and in assay [20] was “inactive” throughout. The outcome in assay [4] and in [5] was inactive.

Take `O=C1OC(=O)c2cccc3cccc1c23`: the Potency entry in [1], in assay [3], in assay [6], in assay [7], in assay [8] and in [9] was “inactive” each time. Besides, the Potency entry in assay [10], in assay [11], in assay [12], in assay [13], in assay [14] and in assay [15] was “inactive” in each case. In addition, the Potency result in [16], in assay [17], in assay [18], in assay [19] and in assay [20] was “inactive” in each case. The Potency in [2] was 27.6 µM (active). Moreover, the result in assay [4] and in [5] was inactive.

For the molecule `CC1=CCC2C(C1)C2(C)C` (stereo unspecified), the Potency entry in [1], in assay [2], in assay [3], in [6], in [7] and in assay [8] was “inactive” each time. The Potency result in [9], in assay [10], in assay [11], in assay [12], in assay [13] and in [14] was “inactive” throughout. Also, the Potency entry in assay [15], in assay [16], in [17] and in [20] was “inactive” throughout. The result in assay [4] and in assay [5] was inactive. The Potency in assay [18] is 27.3 µM (active).

For the molecule `N[C@@H](CSCCCO)C(=O)O`, the activity change, negative = cytotoxicity in assay [1] was 5.92% [at 19 µM]; in assay [8], -3.2% [at 13.5 µM]; in assay [9], -10.3% [at 13.5 µM]; in [10], -10.7% [at 13.5 µM]. Moreover, the activity, positive = activation in assay [2] is -5.15% [at 19 µM]. The activity change in assay [3] is -0.573% [at 11.8 µM, active compounds read high]. Further, the activation is 2.59% [at 15.8 µM] in [4]; 0.0618% [at 11.8 µM] in assay [5]; 1.76% [at 13.5 µM] in [6]; 4.94% [at 13.6 µM] in assay [7]; 9.64% [at 13.5 µM] in assay [11]; 0.941% [at 15.9 µM] in assay [13]. Further, the activation in assay [15] is -0.169% [at 15.8 µM]; in assay [16], 0.961% [at 19 µM]. Moreover, the activity, negative = inhibition is 4.22% [at 12.7 µM] in [12] and -6.77% [at 12.6 µM] in [14]. Further, the activity change, negative = inhibition in assay [17] was 4.42% [at 18.9 µM]; in [18] it was -0.974% [at 19 µM]; in [20], 8.57% [at 18.9 µM].
